Inconclusive results are not listed. The source made the active and inactive calls. The call rests on the fitted dose curve; in most records, active means well fitted inhibition curve with a large enough effect; inconclusive means small, poorly fitted or top-dose-only effect; inactive means no such curve, though single readings can be large or run the other way.
These compounds were tested on Zika virus NS2B-NS3 protease (linked construct) (assay: Primary screen NINDS Rhodamine qHTS for Zika virus inhibitors (AID 1347160; further: nearly all actives have a fitted effect of over 55% in size)). Conditions: purified NS2B-NS3 protease, Rhodamine110 substrate fluorescence; series mostly up to 57.1 µM.
Procedure, shortened: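 Enzyme (25 nM, linked NS2B-NS3) was preincubated 15 min with compound in 10 mM Tris-HCl pH 8.0, 0.01% Tween 20. Rhodamine110 substrate (1.5 microM) was then added and fluorescence read at start and after 15 min.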
For `O=C1Cc2cc(CCN3CCN(c4nsc5ccccc45)CC3)c(Cl)cc2N1`, the outcome was “inactive”. In the case of `Clc1ccc2c(c1)C(N1CCNCC1)=Nc1ccccc1O2`, the outcome is reported as “inactive”. `CC1(C)O[C@H]2CC(=O)OC[C@]23[C@H]2CC[C@@]4(C)[C@H](c5ccoc5)OC(=O)[C@H]5O[C@]54[C@]2(C)C(=O)C[C@@H]13` was tested, and the outcome was “inactive [at 33.1 µM]”. `Cc1cc(C(C)(C)C)c(O)c(C)c1CC1=NCCN1` was tested, and the outcome was “inactive”. In the case of `O=C(c1ccc(F)cc1)C1CCN(CCn2c(=O)[nH]c3ccccc3c2=O)CC1`, the outcome is reported as “inactive”. For `CNCCCC12CCC(c3ccccc31)c1ccccc12`, the outcome was “inactive”. With `Cc1ccc(-c2cc(C(F)(F)F)nn2-c2ccc(S(N)(=O)=O)cc2)cc1` the outcome was “inactive”. In the case of `COc1ccc2[nH]cc(CCNC(C)=O)c2c1`, the outcome is reported as “inactive”. With `CS(=O)(=O)CCNCc1ccc(-c2ccc3ncnc(Nc4ccc(OCc5cccc(F)c5)c(Cl)c4)c3c2)o1` the outcome was “inactive”.

— PubChem BioAssay (NCATS)
